Hit rate of the full screen: of about 390,000 compounds, about 910 (0.23%) were called active. About 5% were inconclusive and are not listed. The full list was thinned out, with actives kept by preference. Values without a mark were called inactive. The call rests on the fitted dose curve; in most records, active means well fitted inhibition curve with a large enough effect; inconclusive means small, poorly fitted or top-dose-only effect; inactive means no such curve, though single readings can be large or run the other way.
target: Ubiquitin carboxyl-terminal hydrolase 1 (Homo sapiens) (UniProt O94782); assay: Inhibitors of USP1/UAF1: Primary Screen; conditions: recombinant USP1/UAF1, Ub-Rhodamine cleavage fluorescence; series mostly up to 57.1 µM; activity change, negative = inhibition: at the top concentration; further: nearly all actives have a fitted effect of over 60% in size
Sequence (O94782 whole entry, looked up): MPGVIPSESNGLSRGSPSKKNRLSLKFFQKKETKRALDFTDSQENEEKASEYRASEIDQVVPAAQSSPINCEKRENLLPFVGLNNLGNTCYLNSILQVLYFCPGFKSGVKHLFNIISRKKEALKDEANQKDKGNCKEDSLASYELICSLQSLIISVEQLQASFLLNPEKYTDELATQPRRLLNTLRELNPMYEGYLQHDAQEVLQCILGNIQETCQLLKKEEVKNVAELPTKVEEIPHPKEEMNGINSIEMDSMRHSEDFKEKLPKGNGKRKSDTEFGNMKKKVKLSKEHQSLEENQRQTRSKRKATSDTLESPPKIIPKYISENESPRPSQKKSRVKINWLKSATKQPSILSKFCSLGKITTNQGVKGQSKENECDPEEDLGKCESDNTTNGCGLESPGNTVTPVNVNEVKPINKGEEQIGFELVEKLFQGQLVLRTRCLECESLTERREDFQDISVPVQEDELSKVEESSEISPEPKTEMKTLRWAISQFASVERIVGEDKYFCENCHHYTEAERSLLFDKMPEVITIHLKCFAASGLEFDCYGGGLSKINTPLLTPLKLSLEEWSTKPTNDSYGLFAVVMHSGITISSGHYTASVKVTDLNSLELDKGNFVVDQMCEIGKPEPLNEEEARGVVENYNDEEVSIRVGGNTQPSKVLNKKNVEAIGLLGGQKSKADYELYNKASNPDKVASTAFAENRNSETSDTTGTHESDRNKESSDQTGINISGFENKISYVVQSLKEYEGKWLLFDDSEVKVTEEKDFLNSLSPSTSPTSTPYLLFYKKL
From the text: Deubiquitinating enzymes (DUBs) are a class of enzymes that can cleave isopeptide bond formed between the C-terminal carboxylate of ubiquitin and a lysine side-chain amino group on the target protein. Among them, ubiquitin specific proteases (USPs) constitute the largest DUB family. Human USPs are emerging as promising targets for pharmacological intervention because of their connection to a number of human diseases, including prostate, colon and breast cancer (1, 2), pediatric acute lymphoblastic leukemia (3), and familial cylindromatosis (4). The advantage of inhibiting USPs lies in the potential specificity of therapeutic intervention that can lead to better efficacy and reduce nonspecific side effects. In a collaboration between the University of Delaware and the NIH Chemical Genomics Center, a high-throughput screen assay was developed to screen for USP1/UAF1 inhibitors. This miniaturized assay has a fluorescent read-out and is used to screen the NIH Molecular Libraries Small Molecule Repository (MLSMR) in order to identify a small molecule that inhibits USP1. NIH Chemical Genomics Center [NCGC] NIH Molecular Libraries Probe Centers Network [MLPCN] MLPCN Grant: DA030552 Assay Submitter (PI): Zhihao Zhuang, University of Delaware 1. Priolo, C., et al. (2006) The isopeptidase USP2a protects human prostate cancer from apoptosis. Cancer Res 66, 8625-8632 2. Popov, N., et al. (2007) The ubiquitin-specific protease USP28 is required for MYC stability. Nat Cell Biol 9, 765-774 3. De Pitta, C., et al. (2005) A leukemia-enriched cDNA microarray platform identifies new transcripts with relevance to the biology of pediatric acute lymphoblastic leukemia. Haematologica 90, 890-898 4. Kovalenko, A., et al. (2003) The tumour suppressor CYLD negatively regulates NF-kappaB signalling by deubiquitination. Nature 424, 801-805
3 microliters of reagents (buffer in columns 3 and 4 as negative control and 1nM USP1/UAF1 complex in columns 1, 2, and 5-48) are dispensed into Greiner black solid bottom 1536-well assay plates. Compounds are then transferred via Kalypsys pin tool equipped with 1536-pin array (10nl slotted pins, V&P Scientific, San Diego, CA). Following an incubation step of 15 min at room temperature, 1ul of Ub-Rho substrate (150nM final concentration) is added to initiate the reaction. The plates are immediately centrifuged at 1000 rpm for 15 seconds, and subsequently transferred to a ViewLux high-throughput CCD imager (PerkinElmer) wherein kinetic measurements of fluorescence are acquired using 480 nm excitation/540 nm emission filter set (6 reads every 60 seconds, see Table 1). All reagents are diluted in an assay buffer consisting of 50mM HEPES (pH 7.8), 0.5mM EDTA, 0.1 mg/ml BSA, 1mM TCEP, and 0.01% Tween-20.
On the % scale 0 is the no-effect control and ±100 the full control effect; potency means the concentration at half of the fitted maximal effect.

Row | SMILES | activity change, negative = inhibition [%] | Potency
1 | CC(=O)C1(O)CCC2C3CCC4=C(Cl)C(=O)CCC4(C)C3CCC21C (stereo not given) | -6.63 | 
2 | C[N+](C)(C)CCOP(=O)([O-])OC[C@H](O)CO | 1.6 | 
3 | COC(=O)C1=C(c2ccccc2)C[C@@H]2CC[C@H]1N2C(=O)NCc1ccco1 | -13.6 | 
4 | Cn1cc(/C=C/c2nc3ccccc3c(=O)n2-c2ccccc2)c2ccccc21 | -33.4 | 
5 | COC(=O)C1=C(c2ccc(OCc3ccccc3)cc2)C[C@@H]2CC[C@H]1N2C(=O)NCc1cccc(F)c1 | -16.5 | 
6 | Cc1ccc(OC(=O)N(C)C[C@@H]2OCc3cnnn3CCCC(=O)N([C@H](C)CO)C[C@@H]2C)cc1 | -16.6 | 
7 | CN(C)CC1Oc2ccccc2OC1(O)c1ccccc1 (stereo not given) | -24 | 
8 | O=C1C2CCN(CC2)C1(CO)CO | -25.6 | 
9 | COc1cccc(N2C(=O)NC(=O)/C(=C\c3cn(C)c4ccccc34)C2=O)c1 |  | 11.2 µM (active)
10 | O=C1NC(=O)N(c2ccccc2)C(=O)/C1=C/c1ccc([N+](=O)[O-])s1 |  | 28.2 µM (active)
11 | Cc1ccc(-n2c(/C=C/c3cccc(C(F)(F)F)c3)nc3ccccc3c2=O)cc1 | -2.31 | 
12 | COc1cc(C2c3cc4c(cc3C(O)C3COC(=O)C23)OCO4)cc(OC)c1OC (stereo not given) | -15.3 | 
13 | Cc1ncoc1C(=O)NCC1=C(c2cccc3ccccc23)C[C@@H]2CC[C@H]1N2Cc1ccco1 | -26.1 | 
14 | COc1cc(Cn2c(N)c(C(=O)NCc3ccco3)c3nc4ccccc4nc32)cc(OC)c1OC |  | 22.4 µM (active)
15 | Cc1c(C(=O)O)cccc1-n1c(C)cc(/C=C2\C(=O)NC(=O)N(c3ccc4c(c3)OCO4)C2=O)c1C | -1.73 | 

— PubChem BioAssay AID743255 (National Center for Advancing Translational Sciences (NCATS), 2014)
